# From PubChem BioAssay (Tox21)
# Inconclusive results are not listed. Where a call stands in place of a potency, no number is given. The source made the active and inactive calls. Calls come from the whole dose curve.
# Target: Beta-2 adrenergic receptor (Homo sapiens) (UniProt P07550)
# Test: Adrenergic beta2 receptor (ADRB2) small molecule agonists, cell-based qHTS assay (AID 1963593);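 note: CHO cells stably overexpressing human ADRB2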
# In short: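 CHO cells stably over-expressing ADRB2 were plated overnight at 37C, then dosed with compounds plus a stimulation mix containing 100uM IBMX and 25uM Ro-20-1724 for 0.5hr at room temperature. cAMP was measured by HTRF competition, 1hr.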
# Beta-2 adrenergic receptor (Homo sapiens), sequence (P07550 whole entry, looked up): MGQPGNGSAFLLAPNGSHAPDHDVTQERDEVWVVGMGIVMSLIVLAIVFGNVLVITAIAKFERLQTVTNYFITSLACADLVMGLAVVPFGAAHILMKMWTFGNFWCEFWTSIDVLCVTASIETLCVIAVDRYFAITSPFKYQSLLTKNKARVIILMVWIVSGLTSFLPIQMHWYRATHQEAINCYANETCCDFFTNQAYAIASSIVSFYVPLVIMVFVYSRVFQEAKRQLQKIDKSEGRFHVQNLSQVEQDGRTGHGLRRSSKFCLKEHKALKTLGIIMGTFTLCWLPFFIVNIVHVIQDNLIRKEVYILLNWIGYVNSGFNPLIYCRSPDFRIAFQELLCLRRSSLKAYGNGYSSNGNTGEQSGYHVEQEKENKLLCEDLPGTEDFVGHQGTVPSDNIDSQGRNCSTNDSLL
row,SMILES,Potency
1,C#CC(O)CCCCC (configuration not stated),inactive
2,N#C[C@@H]1CC(F)(F)CN1C(=O)CNC1CC2CCC(C1)N2c1ncccn1 (some centres not stated),inactive
3,C[C@]1(Cn2ccnn2)[C@H](C(=O)O)N2C(=O)C[C@H]2S1(=O)=O,inactive
4,CCC(C)CCCC(C)(C)O (configuration not stated),inactive
5,CCCCCCCCCCCCCCCCCCN(C)C,inactive
6,CCCCCCCCCCCCOC(=O)c1ccc(O)cc1,inactive
7,CN(C)CCC[C@@]1(c2ccc(F)cc2)OCc2cc(C#N)ccc21,inactive
8,CN(C)CCCSc1ccccc1NC(=O)/C=C/c1ccccc1,inactive
9,CC1(C)Cc2cccc(N)c2O1,inactive
10,CC(C)C[C@H](NC(=O)OCC1c2ccccc2-c2ccccc21)C(=O)O,inactive
11,Cc1ncc([N+](=O)[O-])n1CC(C)O (configuration not stated),inactive
12,CCN(O)CC,inactive
13,Cc1cccc(CN2CCN(C(c3ccccc3)c3ccc(Cl)cc3)CC2)c1 (configuration not stated),inactive
14,CC(=O)Oc1ccc(C2(c3ccc(OC(C)=O)cc3)C(=O)Nc3ccccc32)cc1,inactive
15,Nc1cccc(S(=O)(=O)c2cccc(N)c2)c1,inactive
16,Clc1ccc(C(Cn2ccnc2)OCc2c(Cl)cccc2Cl)c(Cl)c1 (configuration not stated),inactive
17,C/C=C/C(=O)CC,inactive
18,CCN(CC)CCNC(=O)c1cc(Br)c(N)cc1OC,inactive
19,NCC(=O)O,inactive
20,CCCCCCC/C=C/C=O,inactive
21,COCCO,inactive
22,O=C1c2ccccc2C(=O)C1(O)O,inactive
23,CO/N=C(\C(=O)O)c1csc(NC(=O)CCl)n1,inactive
24,CN1CCOC(c2ccccc2)c2ccccc2C1 (configuration not stated),inactive

row,SMILES,Potency
1,CN1[C@@H]2CC[C@H]1CC(OC(=O)C(O)c1ccccc1)C2 (some centres not stated),inactive
2,COC(=O)c1ccc(NC(C)=O)cc1OC,inactive
3,NS(=O)(=O)c1cc(-c2nn[nH]n2)c(NCc2cccs2)cc1Cl,inactive
4,N#Cc1c(F)cccc1F,inactive
5,CCCCCCCCCCC(=O)O,inactive
6,CCNS(=O)(=O)c1ccc(C)cc1,inactive
7,NS(=O)(=O)c1cc(C2(O)NC(=O)c3ccccc32)ccc1Cl (configuration not stated),inactive
8,Cc1ccc(C=O)s1,inactive
9,CCCCCCCCCCCCS(=O)(=O)Cl,inactive
10,Cc1ccc(S(=O)(=O)NC(=O)NN2CC3CCCC3C2)cc1 (configuration not stated),inactive
11,CCC(C(=O)O)c1ccc(N2Cc3ccccc3C2=O)cc1 (configuration not stated),inactive
12,CCCS(=O)c1ccc2nc(NC(=O)OC)[nH]c2c1 (configuration not stated),inactive
13,CCCCCCCCCCCCCCCCCCO,inactive
14,CC1(C)S[C@@H]2[C@H](NC(=O)Cc3ccccc3)C(=O)N2[C@H]1C(=O)O (tested in a mixture with another compound),inactive
15,CCC(Cc1ccccc1)(C(=O)c1ccc(N2CCOCC2)cc1)N(C)C (configuration not stated),inactive
16,O=C1CCC(C2CCCCC2)CC1,inactive
17,O=C(NCCN1CCOCC1)c1ccc(Cl)cc1,inactive
18,Cc1cccc(Nc2ccncc2S(=O)(=O)NC(=O)NC(C)C)c1,inactive
19,Cc1cccc(C(C)(C)C)c1O,inactive
20,Cc1cc(O)ccc1N,inactive
21,CCCCN1CCCC[C@H]1C(=O)Nc1c(C)cccc1C,inactive
22,CCCCN(CCCC)C(=O)N(CCCC)CCCC,inactive
23,COc1c(C)c2c(c(O)c1C/C=C(\C)CCC(=O)OCCN1CCOCC1)C(=O)OC2,inactive
